According to PubChem BioAssay (NCI):
The panel holds about 79,000 compounds, 15% with a hit somewhere; the sample as a whole holds those more often. Values without a mark were called inactive. Activity calls are given as the source filed them. Rule as the data show it: active = growth inhibition above about 70%; inactive = the rest.

Columns and labels:
[1] = NCI Yeast Anticancer Drug Screen. Data for the rad50 strain (AID 155);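 also: 0% = growth of vehicle-only cultures of the same strain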; conditions: S. cerevisiae rad50 strain growth inhibition, active compounds read high
Procedure, shortened: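 A DNA repair-deficient yeast mutant serves as the test organism; compound-induced growth inhibition is calculated against vehicle-treated cells.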

[2] = NCI Yeast Anticancer Drug Screen. Data for the mec2-1 strain (AID 157); conditions: S. cerevisiae mec2-1 strain, active compounds read high
Procedure, shortened: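 Vehicle-treated cultures served as reference for growth inhibition of compound-exposed mec2-1 yeast.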

[3] = NCI Yeast Anticancer Drug Screen. Data for the sgs1 mgt1 strain (AID 161);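 also: 0% = growth of cultures given vehicle only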; conditions: S. cerevisiae sgs1 mgt1 strain, active compounds read high
Procedure, shortened: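 Mutant yeast exposed to compound; growth scored against vehicle-only wells.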

[4] = NCI Yeast Anticancer Drug Screen. Data for the cln2 rad14 strain (AID 165);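 also: 0% = growth equal to vehicle treated cultures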; conditions: S. cerevisiae cln2 rad14 strain, active compounds read high
Procedure, shortened: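 Each compound was tested on cln2 rad14 yeast. Inhibition of growth was calculated against vehicle-exposed controls.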

[5] = NCI Yeast Anticancer Drug Screen. Data for the bub3 strain (AID 167); conditions: S. cerevisiae bub3 mutant strain, active compounds read high
Procedure, shortened: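 Inhibition values come from growth of compound-treated mutant yeast normalised to vehicle-treated controls.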

[6] = NCI Yeast Anticancer Drug Screen. Data for the mlh1 rad18 strain (AID 175); conditions: S. cerevisiae mlh1 rad18 strain growth inhibition, active compounds read high
Procedure, shortened: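 Vehicle-treated cultures served as the reference for growth inhibition in a yeast strain carrying DNA damage repair alterations exposed to each compound.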

[7] = at 5.0 µM (retest, dose inferred, filed as 0.5)
[8] = at 50.0 µM (retest, dose inferred, filed as 5.0)

Cc1ccc(SCc2nc3ccccc3c(C)[n+]2[O-])cc1
growth inhibition [1, 7]: 2% | growth inhibition [1, 8]: 86% (active) | growth inhibition ([1]; at 50.0 µM): 32.6% | growth inhibition [2, 7]: 4% | growth inhibition [2, 8]: 86% (active) | growth inhibition ([2]; at 50.0 µM): 45.6% | growth inhibition [3, 7]: -7% | growth inhibition [3, 8]: 87% (active) | growth inhibition ([3]; at 50.0 µM): 55% | growth inhibition [4, 7]: 0% | growth inhibition [4, 8]: 53% | growth inhibition ([4]; at 50.0 µM): 38% | growth inhibition [5, 7]: -4% | growth inhibition [5, 8]: 76% (active) | growth inhibition ([5]; at 50.0 µM): 55.9% | growth inhibition [6, 7]: -7% | growth inhibition [6, 8]: 91% (active) | growth inhibition ([6]; at 50.0 µM): 56.7%

Cn1cc(CCC(=O)C2C=CC=CC2=NC(=O)CCCl)c2ccccc21 (stereo not given)
growth inhibition [1, 7]: 11% | growth inhibition [1, 8]: 7% | growth inhibition ([1]; at 50.0 µM): -3.6% | growth inhibition [2, 7]: 7% | growth inhibition [2, 8]: -6% | growth inhibition ([2]; at 50.0 µM): 12.8% | growth inhibition [3, 7]: -1% | growth inhibition [3, 8]: -20% | growth inhibition ([3]; at 50.0 µM): -4% | growth inhibition [4, 7]: 14% | growth inhibition [4, 8]: 14% | growth inhibition ([4]; at 50.0 µM): 14.3% | growth inhibition [5, 7]: 11% | growth inhibition [5, 8]: 7% | growth inhibition ([5]; at 50.0 µM): 8.95% | growth inhibition [6, 7]: -2% | growth inhibition [6, 8]: 1% | growth inhibition ([6]; at 50.0 µM): -17.1%

C(=C\c1ccc(-[n+]2nc(-c3ccccc3)nn2-c2ccccc2)cc1)/c1ccccc1
growth inhibition [1, 7]: 85% (active) | growth inhibition [1, 8]: 98% (active) | growth inhibition ([1]; at 50.0 µM): 91.5% (active) | growth inhibition [2, 7]: 81% (active) | growth inhibition [2, 8]: 100% (active) | growth inhibition ([2]; at 50.0 µM): 93.4% (active) | growth inhibition [3, 7]: 79% (active) | growth inhibition [3, 8]: 100% (active) | growth inhibition ([3]; at 50.0 µM): 93.4% (active) | growth inhibition [4, 7]: 54% | growth inhibition [4, 8]: 99% (active) | growth inhibition ([4]; at 50.0 µM): 93.2% (active) | growth inhibition [5, 7]: 86% (active) | growth inhibition [5, 8]: 99% (active) | growth inhibition ([5]; at 50.0 µM): 92.3% (active) | growth inhibition [6, 7]: 95% (active) | growth inhibition [6, 8]: 99% (active) | growth inhibition ([6]; at 50.0 µM): 90.9% (active)

COc1cc2c[n+](C)c3c4ccccc4ccc3c2cc1OC (tested in a mixture with another compound)
growth inhibition [1, 7]: 27% | growth inhibition [1, 8]: 87% (active) | growth inhibition ([1]; at 50.0 µM): 38% | growth inhibition [2, 7]: 24% | growth inhibition [2, 8]: 54% | growth inhibition ([2]; at 50.0 µM): 8.85% | growth inhibition [3, 7]: 24% | growth inhibition [3, 8]: 90% (active) | growth inhibition ([3]; at 50.0 µM): 7.1% | growth inhibition [4, 7]: 21% | growth inhibition [4, 8]: 69% | growth inhibition ([4]; at 50.0 µM): 9.7% | growth inhibition [5, 7]: 27% | growth inhibition [5, 8]: 81% (active) | growth inhibition ([5]; at 50.0 µM): 17.9% | growth inhibition [6, 7]: 35% | growth inhibition [6, 8]: 77% (active) | growth inhibition ([6]; at 50.0 µM): -18.6%

Cc1ccc(SCC#CC#CCS(=O)c2ccc(C)cc2)cc1 (stereo not given)
growth inhibition [1, 7]: 100% (active) | growth inhibition [1, 8]: 98% (active) | growth inhibition ([1]; at 50.0 µM): 98.3% (active) | growth inhibition [2, 7]: 87% (active) | growth inhibition [2, 8]: 99% (active) | growth inhibition ([2]; at 50.0 µM): 98.5% (active) | growth inhibition [3, 7]: 100% (active) | growth inhibition [3, 8]: 99% (active) | growth inhibition ([3]; at 50.0 µM): 97.8% (active) | growth inhibition [4, 7]: 44% | growth inhibition [4, 8]: 98% (active) | growth inhibition ([4]; at 50.0 µM): 98% (active) | growth inhibition [5, 7]: 82% (active) | growth inhibition [5, 8]: 98% (active) | growth inhibition ([5]; at 50.0 µM): 97% (active) | growth inhibition [6, 7]: 97% (active) | growth inhibition [6, 8]: 98% (active) | growth inhibition ([6]; at 50.0 µM): 97.6% (active)
